Compound activity (PubChem BioAssay)
ELG1 DNA repair – ELG1-dependent DNA repair inhibition; HEK293T ELG1-luciferase reporter, luminescence, 16 h; DNA damage induced by 5-fluorouridine; Potency, µM (top dose mostly 46.1 µM), most hits filed as inhibitors; 330,000 compounds, 2.3% hits; AID 504467; note: nearly all actives have a fitted effect of over 55% in size
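In this reporter screen, reduction of luminescence relative to DMSO vehicle indicated activity. Compounds and 5-fluorouridine were added together to 2,000 cells per well, incubated for 16 hr at 37 °C, then developed with ONE-Glo.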
RORg inh – inhibitors of mouse ROR gamma transcriptional activity; P51450; Drosophila S2 Gal4-RORgamma UAS-luciferase reporter, 20 h; Potency, µM (series often up to 53.6 µM), usual class: inhibitors; 310,000 compounds, 5.4% hits; note: nearly all actives have a fitted effect of over 60% in size
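A Gal4/UAS one-hybrid system in insect cells: metallothionein-promoter Gal4–ROR gamma fusion plus Photinus luciferase reporter. Copper sulfate 700 uM final, 20 hr ambient incubation, luminescent detection after 10 min with reagent.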
TDP1 cell CPT – growth inhibition of DT40 Tdp1-/-;hTDP1 cells with camptothecin (screen for TDP1 inhibitors); chicken DT40 Tdp1-/-;hTDP1 cells + 20 nM CPT, ATP luminescence, 48 h; Potency, µM (titrated, usually from 46.2 µM), actives largely listed as inhibitors; 420,000 compounds, 12% hits; AID 686979; note: nearly all actives have a fitted effect of over 55% in size
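Chicken DT40 Tdp1-/- cells complemented with human TDP1, 400 cells/well, exposed to compounds plus 20 nM camptothecin for at least 48 h at 37 C; viability read as ATP content by CellTiter-Glo luminescence.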
12-LOX inh – inhibitors of human 12S-lipoxygenase ALOX12; 580,000 compounds, 1.1% hits; purified 12hLO, xylenol orange hydroperoxide absorbance; Potency, µM (top dose mostly 108 µM), usual class: inhibitors; AID 1671190
Target sequence (P18054 whole entry, looked up): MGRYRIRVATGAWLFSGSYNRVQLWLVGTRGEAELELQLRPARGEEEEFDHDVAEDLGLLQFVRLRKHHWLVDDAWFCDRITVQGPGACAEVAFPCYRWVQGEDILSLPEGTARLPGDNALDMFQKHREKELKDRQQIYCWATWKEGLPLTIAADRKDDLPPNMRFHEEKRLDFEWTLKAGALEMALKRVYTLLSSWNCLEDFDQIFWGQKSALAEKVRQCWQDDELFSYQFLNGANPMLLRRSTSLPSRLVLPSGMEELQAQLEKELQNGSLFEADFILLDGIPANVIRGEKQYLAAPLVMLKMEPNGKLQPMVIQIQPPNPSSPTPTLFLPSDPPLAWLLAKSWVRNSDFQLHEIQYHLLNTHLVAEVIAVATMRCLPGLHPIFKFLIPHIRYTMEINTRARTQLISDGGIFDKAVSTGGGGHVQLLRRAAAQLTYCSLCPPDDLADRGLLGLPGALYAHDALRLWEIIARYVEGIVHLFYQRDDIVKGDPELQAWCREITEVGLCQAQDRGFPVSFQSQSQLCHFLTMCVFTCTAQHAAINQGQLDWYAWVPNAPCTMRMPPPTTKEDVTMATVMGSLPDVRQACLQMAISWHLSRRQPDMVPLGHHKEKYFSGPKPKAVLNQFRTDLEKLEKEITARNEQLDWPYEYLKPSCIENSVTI
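Hydroperoxide product was detected by ferrous iron/xylenol orange as the 573 to 405 nm absorbance ratio. Arachidonic acid at 40 uM (final) was turned over for 30 min at room temperature by 150 nM human 12hLO, pH 7.0 Hepes buffer, after 15 min compound preincubation.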
TDP1 cell noCPT – qHTS for Inhibitors of human tyrosyl-DNA phosphodiesterase 1 (TDP1): qHTS in cells in absence of CPT | Potency, µM (titrated, usually from 46.2 µM), usual class: inhibitors | 420,000 compounds, 15% hits | DT40 Tdp1-/- hTDP1 cells, no CPT, ATP luminescence, 48 h; note: nearly all actives have a fitted effect of over 55% in size
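Growth of hTDP1-complemented DT40 Tdp1-knockout cells is measured by ATP luminescence after at least 48 hr compound exposure at 37 °C, with DMSO substituting for the 20 nM CPT used in the parallel screen.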
VP16 counter – Gal4-VP16 reporter inhibition counter-screen. Drosophila S2 Gal4-VP16 UAS-luciferase, luminescence, 20 h. Potency, µM (top dose mostly 53.6 µM), most hits filed as inhibitors. 310,000 compounds, 3.5% hits. AID 2546;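 note: Gal4-VP16 expression switched on by copper sulfate through the metallothionein promoter; nearly all actives have a fitted effect of over 50% in size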
ELG1 FLuc counter – luciferase inhibition in cell-free luciferin readout for ELG1 hits; AID 624247; 350 compounds, 3% hits; shares compounds with ELG1 DNA repair; Potency, µM (top dose mostly 46.1 µM), usual class: inhibitors; cell-free firefly luciferase luminescence counter-screen, ViewLux
ELG1 Luc conf – inhibits ELG1-dependent DNA repair in HEK293T cells, confirmed; HEK293T ELG1-luciferase levels, luminescence; cells co-treated with 5-fluorouridine; Potency, µM (series often up to 46.1 µM), usual class: inhibitors; shares compounds with ELG1 DNA repair; 670 compounds, 68% hits; AID 624248; note: nearly all actives have a fitted effect of over 55% in size
ELG1-Luc MMS – inhibits ELG1-dependent repair under MMS stimulation in HEK293T cells | HEK293T luciferase-tagged ELG1 level, MMS stimulated | shares compounds with ELG1 DNA repair | Potency, µM (series often up to 46.1 µM), most hits filed as inhibitors | 670 compounds, 53% hits; note: nearly all actives have a fitted effect of over 60% in size
ELG1 5-FU – confirmation of ELG1 repair inhibitors: viability with 5FU | Potency, µM (series often up to 46.1 µM), actives largely listed as cytotoxic | shares compounds with ELG1 DNA repair | AID 624250 | cell viability with 5-FU, ELG1-dependent repair | 670 tested, under 10 active;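 note: ELG1-luc HEK293T cells cotreated with 5-fluorouridine at 10 µM final; viability measured 16 h after compound addition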
ELG1 MMS viab – confirmation of ELG1 repair inhibitors: viability with MMS. shares compounds with ELG1 DNA repair. Cell viability with MMS, ELG1-dependent DNA repair. Potency, µM (top dose mostly 46.1 µM), most hits filed as cytotoxic. 670 compounds, 33% hits;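 note: ELG1-luc HEK293T cells co-treated with 10 µM MMS; viability read 16 h after compound addition; nearly all actives have a fitted effect of over 60% in size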
Cell viab unstim – unstimulated viability counter-screen for ELG1 repair hits; AID 624252; 900 compounds, 8% hits; shares compounds with ELG1 DNA repair; cell viability counter-screen, unstimulated, luminescence; Potency, µM (top dose mostly 45.9 µM), actives largely listed as cytotoxic;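 note: compound exposure lasted 16 hours before reading; nearly all actives have a fitted effect of over 55% in size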
FLuc biochem – counter-screen for ELG1 repair inhibitors: firefly luciferase inhibition. shares compounds with ELG1 DNA repair. purified firefly luciferase, luminescence counter-screen. Potency, µM (titrated, usually from 57.5 µM), hits mostly inhibitors. 350 compounds, 10% hits
A number is an active result; i = inactive; ? = inconclusive; nt = no result shown; [ ] = remark or other dose. In the library only some 15% were active in any assay of this set; here they are far more common. Calls come from the whole dose curve; as a rule, active = well fitted curve in the direction sought with a large enough effect; inconclusive = small, poorly fitted or top-dose-only effect, or another doubt; inactive = no such curve, though single readings can be large; an effect the other way counts as inactive or inconclusive.

SMILES	ELG1 DNA repair	RORg inh	TDP1 cell CPT	12-LOX inh	TDP1 cell noCPT	VP16 counter	ELG1 FLuc counter	Cell viab unstim	FLuc biochem	others
C[C@@H]1CC2[C@@H]3CCC4=CC(=O)C=C[C@]4(C)[C@@]3(F)[C@@H](O)C[C@]2(C)[C@@]1(O)C(=O)NCCCCCCOC[C@H]1O[C@@H](n2cnc3cc(Cl)c(Cl)cc32)[C@@H]2OC(C)(C)O[C@@H]21 (stereo partly drawn)	nt	nt	nt	nt	nt	nt	i	i	i
O=C(O)C1=NOC2CN(Cc3ccc(C(F)(F)F)cc3)CC12 (stereo not drawn)	nt	nt	nt	i[6.33 µM]	nt	nt	nt	nt	nt
CC1CCCCN1c1ncnc(N)c1[N+](=O)[O-] (stereo not drawn)	3.3µM	i	?	i	?	i	nt	i	nt	ELG1 Luc conf=7.1µM;ELG1-Luc MMS=14µM;ELG1 5-FU=i;ELG1 MMS viab=?
Cn1c(C(=O)NCc2ccccc2)cc2oc3ccccc3c21	?	i	i	i	i	?	nt	nt	nt
O=C(Nc1ccc(NC(=O)c2ccccn2)cc1)C(=O)Nc1ccc2c(c1)OCCO2	?	?	i	i	i	i	nt	nt	nt
COc1ccc(C[C@H](NC(=O)C2=C[C@@H](NC(=O)Nc3ccccc3Br)[C@@H](O)[C@H](O)C2)C(N)=O)cc1	nt	nt	nt	i	nt	nt	nt	nt	nt
Cc1ccc(C(=O)NC(Nc2ccc(C)cc2C)C(Cl)(Cl)Cl)cc1 (stereo not drawn)	nt	nt	nt	i	nt	nt	nt	nt	nt
COC(=O)c1cc(Br)cc(Br)c1O	nt	nt	nt	i	nt	nt	nt	nt	nt
Cc1ccc(C(=O)Nc2cccc3cccnc23)cc1	nt	nt	nt	i	nt	nt	nt	nt	nt
CC1(C)Cc2c(c(N3CCOCC3)nc3snc(Br)c23)CO1	16µM	i	?	i	?	i	i	i	i	ELG1 Luc conf=13µM;ELG1-Luc MMS=?;ELG1 5-FU=?;ELG1 MMS viab=i
CCCCN(C=O)c1c(CC)nc2ccc(C(=O)NCc3ccccc3OC)cn12	nt	nt	?	i	?	nt	nt	nt	nt
Cc1sc(NC(=O)c2ccco2)c(C(c2cccnc2)N2CCN(c3ccc(F)cc3)CC2)c1C (stereo not drawn)	i	i	1.8µM	?	5.8µM	i	i	i	i
Cc1cccc(NC(=O)CSc2nc3ccccc3o2)c1	?	i	i	i	i	i	i	i	i
CCCCn1c(=O)[nH]c(=O)c2c1nc(CNc1cccc(F)c1)n2C	nt	nt	nt	i	nt	nt	nt	nt	nt
O=C(Nc1cccc(Cl)c1)c1cnc2c(c1)N(Cc1ccccc1)CCC2	nt	nt	nt	i	nt	nt	nt	nt	nt
